Assay [1] in a line: compounds altering viability of human ES cells (AID 493140; call rule not given here;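 note: cells exposed to compounds for four days before counting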). The following applies: human embryonic stem cell survival screen; stronger effect = higher value.
Assay [2] can be described thus: P. berghei load reduction in hepatocytes – cell-based, HepG2, luciferase luminescence, HepG2 viability, primary screen (AID 624349).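 Note: 100% = mean of DMSO negative control wells on the same plate.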 The following applies: P. berghei liver stage in HepG2, luciferase luminescence, concentration not given here; parasite load remaining: stronger effect = lower value; viability: measured here: HepG2 viability without parasites.
The nature of assay [3]: viability loss with induced miR-34 in A549 – imaging, A549 dox-inducible miR-34, nuclei and caspase counts, primary screen (AID 1347080;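 active = compounds whose cell count with miR-34 switched on is under 0.7 times the count with it off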). The following applies: A549 miR-34 inducible, Hoechst nuclei count, 48 h.
Setting [4] is: stronger effect = lower value, cell number ratio, induced over uninduced.
The mark [5] stands for this setting: measured here: relative caspase fold change +Dox/-Dox.
Setting [6] is: measured here: total cells with miR-34 induction, stronger effect = lower value.
The mark [7] stands for this setting: measured here: total cells without miR-34 induction.

Where “and” joins values, the source holds several entries; their conditions need not be identical. Equal values may be shown once. Calls of active or inactive are those of the source. Cut-off read from the data, not from the text of the source, unless noted: active = parasite load remaining mostly below about 12% (no sharp cut-off); inactive = mostly above about 10%.

Turning to `COc1cc2c3cc1Oc1cc(ccc1O)C[C@@H]1c4c(cc(OC)c(O)c4Oc4cccc(c4)C[C@@H]3N(C)CC2)CC[N+]1(C)C`, the survival in assay [1] was 7.17 (inactive). For the same compound, the parasite load remaining in assay [2] is 52.1% (inactive) and 85.1% (inactive). For the same compound, the viability – broadly, a read-out of living cells in per cent, often relative to untreated cells – in assay [2] was 113% and 81.4%. Besides, the fold change in assay [3] (setting [4]) was 0.822 (inactive); in assay [3] (setting [5]), 1.32. The values for the cell count in assay [3] (setting [6]) and in assay [3] (setting [7]) were 8210 and 9980, respectively.
For `C[C@H]1CCC2(NC1)O[C@H]1C[C@H]3[C@@H]4CC[C@H]5C[C@@H](O[C@@H]6O[C@H](CO)[C@H](O[C@@H]7O[C@H](CO)[C@@H](O)[C@H](O[C@@H]8OC[C@@H](O)[C@H](O)[C@H]8O)[C@H]7O[C@@H]7O[C@H](CO)[C@@H](O)[C@H](O)[C@H]7O)[C@H](O)[C@H]6O)CC[C@]5(C)[C@H]4CC[C@]3(C)[C@H]1[C@@H]2C` (some centres not stated), the parasite load remaining in assay [2] is 1.56% (inactive). In assay [2], the viability came out at 9.75%. The fold change was 0.761 (inactive) in assay [3] (setting [4]) and 0.652 in assay [3] (setting [5]). Moreover, the values for the cell count in assay [3] (setting [6]) and in assay [3] (setting [7]) were 430 and 564, respectively.
`O=c1ccc2cc(OC3O[C@H](CO)[C@@H](O)[C@H](O)[C@H]3O)c(O)cc2o1` (some centres not stated): the parasite load remaining in assay [2] is 70.5% (inactive). The viability in assay [2] is 96.1%. Also, the results for the fold change in assay [3] (setting [4]) and in assay [3] (setting [5]) were 0.976 (inactive) and 0.932, respectively. For the same compound, the cell count is 9360 in assay [3] (setting [6]) and 9590 in assay [3] (setting [7]).
On to `CCN1C[C@]2(COC)CC[C@H](O)[C@]34C1[C@H](C[C@H]23)[C@@]1(O)C[C@H](OC)[C@H]2C[C@@H]4[C@@H]1[C@H]2OC(C)=O`, for which the parasite load remaining in assay [2] was 81.9% (inactive). Also, the viability in assay [2] worked out at 71.5%. Besides, the fold change was 0.961 (inactive) in assay [3] (setting [4]) and 0.467 in assay [3] (setting [5]). For the same compound, the figures for the cell count in assay [3] (setting [6]) and in assay [3] (setting [7]) were 9850 and 10200, respectively.
With `COC1=CC(=O)O[C@@H](/C=C/c2ccccc2)C1`, in assay [1], the survival was 16.6 (inactive). Besides, in assay [2], the parasite load remaining was 26.1% (inactive) and 89.1% (inactive). Besides, the viability in assay [2] was 46.2% and 90.2%. In addition, the fold change was 0.899 (inactive) in assay [3] (stronger effect = lower value) and 1.34 in assay [3] (setting [5]). Besides, the cell count in assay [3] (setting [6]) was determined as 8920; in assay [3] (setting [7]), 9920.
